A selection: hits, their analogues and other compounds. The true share with any hit is near 4.8%.
DRD3 agonist – activates the human D3 dopamine receptor | P35462 | D3R DiscoveRx beta-arrestin cells, luminescence, 90 min | max activation, % | hit rate 0.58% among 410,000; in the data active means max activation above about 30%
Target sequence (P35462 whole entry, looked up): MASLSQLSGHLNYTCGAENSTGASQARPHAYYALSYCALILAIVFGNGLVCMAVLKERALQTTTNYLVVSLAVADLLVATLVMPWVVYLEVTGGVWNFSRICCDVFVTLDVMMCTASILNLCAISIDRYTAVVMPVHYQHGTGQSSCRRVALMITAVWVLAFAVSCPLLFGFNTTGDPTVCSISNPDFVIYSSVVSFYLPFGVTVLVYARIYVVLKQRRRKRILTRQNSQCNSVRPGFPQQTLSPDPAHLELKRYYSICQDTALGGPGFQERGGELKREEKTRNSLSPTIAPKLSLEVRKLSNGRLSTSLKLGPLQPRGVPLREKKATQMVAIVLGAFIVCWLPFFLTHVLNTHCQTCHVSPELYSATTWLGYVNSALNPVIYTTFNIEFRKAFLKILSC
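Agonist-mode cell screen: cells plated at 1500/well and incubated overnight at 37 °C, then exposed to library compounds for 90 min at 37 °C. Detection reagent was added for 30–60 min at room temperature, and luminescence was read.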
ATXN viability – reduces viability in counter-screen for ATXN expression inhibitors | S2 cells (HEK-293 line with an ATXN2-luciferase reporter) viability, CellTiter-Fluor protease fluorescence, 24 h | Potency, µM (series often up to 56.7 µM), actives largely listed as cytotoxic | hit rate 0.49% among 400,000 | AID 651635; further: nearly all actives have a fitted effect of over 40% in size
HepG2 viability – HepG2 cytotoxicity, counter-screen for TGF-b inhibitors. Potency, µM (highest dose often 46.1 µM), usual class: cytotoxic. AID 588856. hit rate 0.76% among 410,000. HepG2 CAGA-GFP viability, ATP luminescence, 18 h
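CellTiter-Glo luminescence gave cytotoxicity after 18 hours at 37 degrees C. The cells were HepG2 CAGA-GFP in 1% FBS DMEM, stimulated with 500 pg/mL TGF-beta after compound addition. %Activity was normalised to no-cell wells (complete cell-killing) and DMSO (no toxicity), and curves were fitted and classified.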
ATXN2 expr inh – ATXN2 expression inhibition; Potency, µM (series often up to 57 µM), usual class: inhibitors; HEK-293 ATXN2-luciferase reporter, luminescence, 24 h; hit rate 0.72% among 360,000; further: nearly all actives have a fitted effect of over 55% in size
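ATXN2-luciferase reporter cells (luciferase flanked by upstream and downstream ATXN2 gene portions) were treated 24 h at 37 °C with compounds at up to 57 uM. SteadyGlo luminescence gave expression; GF-AFC fluorescence gave viability.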
TGFb SMAD3 inh – blocks TGF-b signaling; HepG2 CAGA-GFP TGF-b/SMAD3 reporter, GFP fluorescence, 18 h; TGF-beta stimulated, 500 pg/mL final; Potency, µM (series often up to 46.1 µM), usual class: inhibitors; hit rate 1.2% among 410,000; AID 588855; further: nearly all actives have a fitted effect of over 65% in size
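Read-out: total well GFP (ex488/em500-530) summed from mean per-cell fluorescence. Cells: HEPG2 CAGA-GFP, 1% FBS DMEM, 18 h at 37 degrees C with 500 pg/mL final TGF-beta. Unstimulated wells served as the full-inhibition control; stimulated DMSO wells = 0%.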
DRD3 antagonist – blocks the human D3 dopamine receptor | P35462 | hit rate 2.5% among 360,000 | max response, negative = inhibition, % | D3R cells, DiscoveRx beta-arrestin luminescence, antagonist mode; hits give low values; in the data active means max response below about -50%; inconclusive means no clear call, values can overlap the other calls
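Cells expressing the human receptor were seeded at 1500 cells/well, incubated overnight at 37 degrees C in 5% CO2, then exposed to library compounds with dopamine controls for 90 minutes at 37 degrees C before luminescent detection.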
Numbers stand for hits; – = inactive; ? = inconclusive; · = not tested or not shown; [ ] = dose if it differs, or a comment. Unless noted, the call rests on the fitted dose curve; in most records, active means well fitted curve in the direction sought with a large enough effect; inconclusive means small, poorly fitted or top-dose-only effect, or another doubt; inactive means no such curve, though single readings can be large; an effect the other way counts as inactive or inconclusive.

SMILES | DRD3 agonist | ATXN viability | HepG2 viability | ATXN2 expr inh | TGFb SMAD3 inh | DRD3 antagonist
COc1ccc(-c2nnc(NC(=O)c3ccc4c(c3)OCCO4)o2)cc1 | – | – | – | – | – | –
Cc1cc(C)nc(N/N=C/C2=C(O)CC(c3ccc(F)cc3)CC2=O)n1 (stereo not given) | – | ? | – | · | – | -121
COc1cc2c(NC3CCN(C)CC3)nc(N3CCCN(C)CC3)nc2cc1OCCCN1CCCC1 | · | · | – | · | – | ·
CCOc1ccccc1C1c2[nH]c3ccccc3c2C[C@H]2C(=O)N(C3CCN(Cc4ccccc4)CC3)CC(=O)N12 (stereo not given in full) | – | – | – | – | ? | -104.8
N/C(=N\OC(=O)c1ccccc1Br)c1ccc([N+](=O)[O-])cc1 | – | ? | – | – | – | -70.8
COc1cccc(/C=C2\SC(=S)N(CCCC(=O)N(CCO)c3ccccc3)C2=O)c1 | – | ? | – | 22µM | ? | –
CC[C@H](C)[C@H]1CNC(=S)N1CC1CCN(CCCC2CCCC2)CC1 | – | – | – | – | – | -78
Cc1ccc(C2=NO[C@@](CC(=O)O)(C(=O)Nc3ccc4c(c3)OCCO4)C2)cc1 | 95.4 | – | – | – | – | –
Cc1cc(C)c(C#N)c(SCC(=O)c2cccs2)n1 | – | – | – | – | – | ?
COc1ccc(-c2cn3c(n2)sc2cc(C(=O)Nc4cc(Cl)ccc4C)ccc23)cc1 | – | · | – | · | – | ·
CCCc1ccccc1OCCNS(=O)(=O)c1cc2c(cc1C)OCC(=O)N2 | 41.8 | – | – | – | ? | –
COc1ccc2c(c1)cc1c(=O)n(CC(=O)NCCc3ccccc3)nc(C)n12 | – | – | – | – | – | ·
COc1ccc(Cn2c(C(=O)O)c(CNCc3ccco3)c3ccc(C)cc32)cc1 | – | 7.94µM | – | – | – | ·
COc1ccc(-c2noc(CN(C)CCC3CCCCO3)n2)cc1 (stereo not given) | 35 | – | – | – | – | –
O=C1CC(=C2c3ccccc3-c3ccccc32)C(=O)N1CCN1CCN(c2ccccc2)CC1 | – | – | – | – | – | –
O=C1CC(c2cccc(O)c2)c2c(nc(SCc3ccccc3F)[nH]c2=O)N1 (stereo not given) | – | – | 7.1µM | – | – | ·
O=C(O)c1ccc2c(=O)n3c(nc2c1)/C(=C/c1ccc(C(F)(F)F)cc1)CC3 | – | – | – | – | – | –
O=C(CSc1nn(-c2ccccc2)c(=S)s1)NC1CCS(=O)(=O)C1 (stereo not given) | – | – | – | – | – | –
COc1cc(C2C(C(C)=O)=C(O)C(=O)N2CCc2c[nH]c3ccccc23)ccc1O (stereo not given) | – | – | – | – | – | -56
Cc1c(N)nc(C(CC(N)=O)NCC(N)C(N)=O)nc1C(=O)NC(C(=O)NC(C)C(O)C(C)C(=O)NC(C(=O)NCCc1nc(-c2nc(C(=O)NCCCN[C@@H](C)c3ccccc3)cs2)cs1)C(C)O)C(O[C@@H]1O[C@@H](CO)[C@@H](O)[C@H](O)[C@@H]1O[C@H]1O[C@H](CO)[C@@H](O)[C@H](OC(N)=O)[C@@H]1O)c1cnc[nH]1 (stereo not given in full) | – | – | · | · | · | ·
CN(CCOc1ccccc1)Cc1ccccc1 | – | – | – | – | – | -117
c1ccc(C(c2ccccc2)N2CCN(C(c3ccccn3)c3nnnn3C3CCCC3)CC2)cc1 (stereo not given) | – | – | – | – | – | –
COc1ccc(S(=O)(=O)N2CCCOC2CNC(=O)C(=O)NCCCN2CCOCC2)cc1C (stereo not given) | – | – | 1.4µM | – | – | –
O=C(Nc1cc(C(F)(F)F)cc(C(F)(F)F)c1)c1cc(Cl)ccc1O | · | · | · | 0.863µM | · | ·
O=C(NCCN1CCN(c2ccccc2)CC1)C1CCCN(S(=O)(=O)c2cnc[nH]2)C1 (stereo not given) | – | – | – | – | – | -63.3
SMILES | DRD3 agonist | ATXN viability | HepG2 viability | ATXN2 expr inh | TGFb SMAD3 inh | DRD3 antagonist
COc1ccc(C)cc1NC(=O)CCn1nc(C)cc1C | – | – | – | – | – | ·
COc1ccc(Cl)cc1NC(=O)Cn1nc(C(F)(F)F)c2c1CCCC2 | – | ? | – | – | 13µM | ·
O=C(COc1ccc(S(=O)(=O)NC2CCCCC2)cc1Cl)NCC1CCCO1 (stereo not given) | – | – | – | – | – | –
CS(=O)(=O)N1CCC(N2CCN(Cc3ccccc3)C(=O)C2=O)CC1 | – | – | – | – | – | ·
COc1ccc(NC(=S)Nc2ccc3nsnc3c2)cc1 | – | · | – | – | ? | -61.5
CC1=CC(C)(C)N2C(=O)C(=O)c3cc(OC(=O)c4ccco4)cc1c32 | – | ? | – | –[11.3 µM] | ? | ?
COc1cc(NC(=O)c2csc(N)n2)cc(C(=O)Nc2cccc(C(F)(F)F)c2)c1 | – | 18µM | – | ? | ? | –
COc1cccc(Nc2nc(C(N)Cc3ccc(C(F)(F)F)cc3)cs2)n1 (stereo not given) | – | · | 10µM | 20µM | ? | –
CN(C)S(=O)(=O)c1cccc(NC(=O)c2ccc(COc3ccccc3)cc2)c1 | – | 13µM | – | ? | – | –
CCc1ccc(-n2nc3cc(C)c(NC(=O)c4cc(OC)cc(OC)c4)cc3n2)cc1 | – | – | – | – | – | ·
C=CCNc1nc(NCc2ccc(NC(C)=O)cc2)c2sc(-c3ccccc3)cc2n1 | – | 32µM | 11µM | ? | ? | –
CCOc1ccc(NC(=O)CN(C)C(=O)CSCc2cccc(C)c2)cc1OCC | – | – | – | – | – | –
CC(=O)Nc1nc(-c2ccc3c(c2)CCN3S(C)(=O)=O)cs1 | – | – | – | – | – | –
COC(=O)c1ccc(C(=O)OC)c(NC(=O)c2ccc(-c3ccccc3)s2)c1 | – | – | – | – | – | ·
COc1ccccc1NS(=O)(=O)c1ccc(NN=C2CCCCC2)c([N+](=O)[O-])c1 | – | – | – | – | – | -60.6
CCCCC1(C)Cc2ccccc2C(=S)N1 (stereo not given) | – | – | – | – | – | -50.1
CC(C)CCNC(=O)Cn1c2c(c(-c3ccccc3Cl)cc1=O)CCC2 | – | ? | – | – | – | –
C(=Nc1cnc2ccccc2c1)c1ccncc1 | · | · | – | · | – | ·
COCC(=O)Nc1c(C(=O)Nc2cccc(OC)c2)oc2ccccc12 | – | – | – | – | – | –
O=C(Nc1ccccc1)C1CC(=O)N(Cc2ccccc2)C1 (stereo not given) | – | – | – | – | – | –
Cc1cc(C)c(S(=O)(=O)/N=C2/C=C(SCC(=O)O)C(=O)c3ccccc32)cc1C | – | ? | – | ? | ? | ?
O=C(O)c1cc(-n2nnnc2SCc2ccc([N+](=O)[O-])cc2)ccc1Cl | – | – | – | – | – | -54
O=C(NCC1CCCN(Cc2cccc(OCCO)c2)C1)c1ccc(F)cc1 (stereo not given) | – | – | – | · | – | –
O=C1CCCC2=C1C(c1ccc(Cl)cc1)N=C(Nc1nc3ccccc3o1)N2 (stereo not given) | · | · | – | · | – | ·
COc1cc(C(C)=O)ccc1OCC(O)CN1CCN(c2cc(C)cc(C)c2)CC1 (stereo not given) | – | – | – | – | – | -55.5
Cc1ccc(C)c(CN2CCC3(CCC(CNC(=O)c4ccnn4C)O3)CC2)c1 (stereo not given) | · | – | · | · | · | ·

High-throughput results as filed in PubChem.
